High-throughput results: PubChem BioAssay, several laboratories
Rows were chosen to be rich in hits. Some 1.3% of all compounds tested hit in one or more screens of this group.
NCOA3 inh: inhibitors of human steroid receptor coactivator 3 (SRC3); AID 588352; inhibition, % at 3.6 µM; 360,000 compounds, 0.17% hits; Q9Y6Q9; HEK293 GAL4-SRC3 luciferase reporter, luminescence;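 active = inhibition above a per-campaign cutoff, the mean of all compounds plus 3 SD, cut at about 60% in these data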;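 note: 0% = DMSO-treated cells and 100% = gossypol-treated cells at 36 µM; higher means less SRC3-driven luciferase light from the GAL4 reporter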
NR2F2 inh: NR2F2 (human) inhibition, primary screen | P24468 | HEK293T NGFI-A luciferase reporter, luminescence | inhibition, % at 8.6 µM | 370,000 compounds, 0.7% hits;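 active = inhibition above a per-plate cutoff, mean inhibition of test wells between control levels plus 3 SD, cut at about 38% in these data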;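 note: cells cotransfected with COUP-TFII expression vector driving the NGFI-A reporter; 0% = median of COUP-TF2 test wells and 100% = reporter-only cells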
SRC1 inh: inhibitors of human steroid receptor coactivator 1 (SRC1); inhibition, % at 3.6 µM; 360,000 compounds, 0.12% hits; Q15788; HEK293 GAL4-SRC1 luciferase reporter, luminescence; AID 588354;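 active = inhibition above the campaign mean plus 3 SD, with each screening campaign given its own cutoff, cut at about 60% in these data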;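 note: 0% = DMSO treated cells and 100% = gossypol at 36 µM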
Gli-Sufu antag: blocks Gli-Sufu signaling in a luciferase reporter; 340,000 compounds, 0.74% hits; inhibition, % at 5 µM; AID 588413; Sufu-KO-LIGHT fibroblasts, Gli luciferase reporter luminescence;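 active = inhibition above about 55%, limit read from the data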;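 note: 0% = DMSO-treated cells and 100% = wells with medium but no cells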
NCOA2 inhibitor: inhibits human steroid receptor coactivator 2; HEK293 GAL4-SRC2 luciferase reporter, luminescence; inhibition, % at 9 µM; 370,000 compounds, 0.17% hits;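 active = inhibition above the mean inhibition of all tested compounds plus 3 SD, set per campaign, cut at about 52% in these data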;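 note: 0% = DMSO treated cells and 100% = cells given Gossypol at 36 µM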
NR5A2 inv ag: NR5A2 inverse agonism in reporter assay. O00482. HEK293T StAR-luciferase reporter, LRH-1 transfected, 24 h. inhibition, % at 3.6 µM. 360,000 compounds, 0.13% hits;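 active = inhibition above the mean inhibition of all tested compounds plus 3 SD, cut at about 73% in these data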;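 note: 0% = DMSO wells and 100% = reporter-only cells lacking LRH-1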
Target sequence (O00482 whole entry, looked up): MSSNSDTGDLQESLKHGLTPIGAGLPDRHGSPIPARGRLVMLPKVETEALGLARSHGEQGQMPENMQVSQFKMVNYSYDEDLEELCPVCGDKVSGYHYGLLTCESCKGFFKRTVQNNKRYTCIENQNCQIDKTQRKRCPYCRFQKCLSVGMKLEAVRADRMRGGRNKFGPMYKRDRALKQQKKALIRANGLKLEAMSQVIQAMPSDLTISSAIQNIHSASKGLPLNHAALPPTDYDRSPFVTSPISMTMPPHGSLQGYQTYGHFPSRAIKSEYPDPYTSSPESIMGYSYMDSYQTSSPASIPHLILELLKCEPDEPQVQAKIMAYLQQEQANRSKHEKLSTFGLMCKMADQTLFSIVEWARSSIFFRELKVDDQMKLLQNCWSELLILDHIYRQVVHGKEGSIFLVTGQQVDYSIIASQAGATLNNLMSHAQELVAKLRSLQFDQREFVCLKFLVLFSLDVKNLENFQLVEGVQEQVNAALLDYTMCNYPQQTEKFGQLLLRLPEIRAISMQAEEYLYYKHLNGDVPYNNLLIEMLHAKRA
Gal4-VP16 ctr: inhibits VP16 reporter, flagging COUP-TFII antagonist hits; AID 687007; shares compounds with NR2F2 inh; HEK293 Gal4-VP16 luciferase reporter, luminescence; 2,500 compounds, 25% hits; inhibition, % at 8.5 µM; in the data active = inhibition above about 13%
NR2F2 inh conf: COUP-TFII (NR2F2) inhibition, confirmation assay | shares compounds with NR2F2 inh | HEK293 NGFI-A luciferase reporter, luminescence | inhibition, % at 8.5 µM | 2,500 compounds, 45% hits | AID 687008;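 active = mean inhibition over three repeats above a set limit taken from the earlier primary screen, cut at about 38% in these data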;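 note: 100% = cells given the luciferase reporter alone without the COUP-TF2 vector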
* hit, by the source's call; . = no result shown.

SMILES	NCOA3 inh	NR2F2 inh	SRC1 inh	Gli-Sufu antag	NCOA2 inhibitor	NR5A2 inv ag	Gal4-VP16 ctr	NR2F2 inh conf
CC(=O)N1CCCc2cc(S(=O)(=O)N3CCCC(C(=O)N4CCN(c5ccccc5)CC4)C3)ccc21 (stereo not drawn)	15.4	41.1*	-2.9	45.7	12.9	20.4	10.0	29.4
Cc1ccc(NC(=O)C[n+]2cc(-c3ccc(C)cc3)n3c2CCC3)cc1	27.6	-2.2	-12.0	6.7	-13.1	12.6	.	.
O=C(NNC1CC(=O)N(c2cccc(Cl)c2)C1=O)c1cccs1 (stereo not drawn)	-9.1	-6.9	-12.9	-13.3	-5.4	-37.1	.	.
Cn1c(CN2CCCCC2)nc2cc(NC(=O)c3ccc(Cl)cc3)ccc21	-1.9	62.2*	10.2	-10.2	-17.3	29.2	-11.6	47.7*
O=C(c1cccc(Cl)c1)N1CCN(c2ccnc3cc(Cl)ccc23)CC1	.	48.7*	.	.	.	.	2.6	23.2
Cc1ccc(-c2nnc(SCC(=O)Nc3ccccc3F)o2)cc1	9.2	63.6*	33.3	-34.1	61.6*	32.1	24.4*	39.8*
O=C(c1ccc(S(=O)(=O)c2cccc(Cl)c2)c([N+](=O)[O-])c1)N1CCN(c2ccccn2)CC1	19.1	45.3*	-0.9	18.3	28.1	1.7	21.4*	8.6
COc1ccc(NC(=O)N2CCN(c3nc(-c4cccc(OC)c4)cs3)CC2)cc1	18.5	40.1*	3.1	8.4	0.5	-5.3	-13.6	13.7
O=C1NC(=O)C2C3C=CC(C12)C1C(=O)NC(=O)C31 (stereo not drawn)	.	-20.1	.	.	23.5	.	.	.
Cc1nc2ccccc2c2oc(C(=O)N3CCN(C(=O)c4ccco4)CC3)cc12	8.2	6.9	-4.8	4.3	-0.8	20.7	.	.
O=C(Cc1c[nH]c2ccccc12)Nc1ccc(Nc2cccnc2)c(-c2ccc(-c3ccccc3)cc2F)c1	.	-4.4	.	.	28.8	.	.	.
COc1ccc(C(=O)Nc2ccc(C)c(S(=O)(=O)N3CCCCCC3)c2)cc1	5.0	45.9*	15.6	19.1	7.4	7.2	-0.2	19.7
Cc1cc(C)c(O)c(C(=O)CC2CC(=O)NC(=O)C2)c1	.	75.1*	.	.	30.6	.	-15.7	51.3*
O=C(Cn1cnc2ccccc21)Nc1ccc2c(c1)OCCCO2	5.3	39.0*	5.5	28.9	10.5	9.7	-24.0	8.7
CC(C)(C)OC(=O)NC1CCN(c2nc(-c3ccc(Br)cc3)cs2)CC1	.	38.6*	.	.	.	.	0.1	-3.7
CNC(=O)CCc1nc(-c2ccc(C(C)(C)C)cc2)no1	-69.5	-14.2	-77.8	24.1	1.9	-89.4	.	.
O=C(Nc1ccc(Cl)cc1)/C(=C/c1cccc(O)c1)c1nc2ccccc2s1	26.6	66.2*	6.3	9.8	55.4*	53.2	40.2*	54.4*
OCCC1CN(Cc2nc(-c3ccc(F)cc3)cs2)CCN1CCc1ccccc1 (stereo not drawn)	11.7	15.3	-13.9	-1.4	11.4	0.4	.	.
CCOc1ccc(-c2cc(CCCC(=O)Nc3cccc(OC)c3)no2)cc1	-0.3	41.5*	4.9	5.2	55.4*	43.5	2.5	16.2
Nn1c(SCC(=O)Nc2ccc(C(=O)O)cc2)nnc1-c1ccco1	.	5.1	.	.	-9.5	.	.	.
COc1ccccc1NS(=O)(=O)c1cc(NC(=O)c2ccc(Cl)nc2)ccc1Cl	39.6	68.0*	23.0	20.7	17.9	38.2	15.4*	59.8*
CCCC[C@@H]1CNC(=S)N1CC1CCCCC1	2.3	-14.6	-2.0	6.6	-18.7	-11.5	.	.
Cc1cc(/C=N/Nc2ncnc(N)c2[N+](=O)[O-])c(C)n1-c1ccccc1	45.8	51.6*	42.3	53.7	43.1	10.8	43.7*	77.8*
O=C(Nc1ccc(N2CCN(C(=O)c3ccccc3)CC2)c(Cl)c1)c1ccc(Br)o1	-12.7	39.6*	-0.7	9.4	-14.4	11.8	4.1	20.3
O=C(Nc1cccc(Br)c1)c1ccc(Cl)c(S(=O)(=O)N2CCOCC2)c1	21.5	58.6*	16.7	20.1	30.8	5.9	-5.7	57.3*
SMILES	NCOA3 inh	NR2F2 inh	SRC1 inh	Gli-Sufu antag	NCOA2 inhibitor	NR5A2 inv ag	Gal4-VP16 ctr	NR2F2 inh conf
Cc1ccc(-n2ccn(CC(=O)NCCc3ccccc3)c(=O)c2=O)cc1C	-17.0	-13.9	-17.1	-11.8	-18.9	-27.4	.	.
COC(=O)CCCCCCCCCC[N+]1(C)CCCCC1	10.6	4.5	3.7	1.9	-21.6	-3.9	.	.
C[C@H]1[C@@H](NC(=O)c2cccc(N(C)C)c2)CC[C@@]23CCCN2C(=O)CCC[C@@H]13	.	6.9	.	.	.	.	.	.
CC(C)C[C@@H]1COc2cccc(N3CCSCC3)c2S(=O)(=O)N1C	.	5.3	.	.	-13.9	.	.	.
CN(CCOC(=O)CC1C=CCC1)C1CN(Cc2cn(Cc3ccccc3Cl)nn2)S(=O)(=O)C1 (stereo not drawn)	.	-12.0	.	.	-15.8	.	.	.
O=C(c1ccccc1F)N1CCN(S(=O)(=O)c2ccc3c(c2)OCCO3)CC1	5.4	42.5*	11.9	-4.3	39.9	-9.3	-13.4	13.1
C#Cc1ccc(NC(=O)C2(C)CCN2C(=O)Cc2ccc(C(C)(C)C)cc2)cc1 (stereo not drawn)	8.1	61.5*	9.6	.	21.2	42.5	2.5	42.9*
COc1ccc2[nH]c3c(NCc4ccco4)ncnc3c2c1	.	.	.	3.6	.	.	.	.
CCCCNC[C@@]12CO[C@H](c3ccc(Cl)cc3)N1[C@@H](c1ccc(Cl)cc1)SC2	.	-2.1	.	.	1.9	.	.	.
C=CCOC(=O)N[C@H](c1cccc(OC)c1)[C@H](C)/C=C/CC(=O)OC	.	-7.8	.	.	-9.6	.	.	.
CC(=O)c1cccc(NC(=O)C2Cc3c(-c4ccccc4Oc4ccccc4)ccnc3O2)c1 (stereo not drawn)	-5.4	40.6*	21.3	.	4.4	35.0	-6.6	12.2
CC(C)c1ccc(C(=O)Nc2ccc(CN3CCOCC3)cc2)cc1	15.5	38.3*	3.5	1.7	-17.1	3.9	-37.5	5.9
Cc1cc(-c2ccc(C)c(S(=O)(=O)NCCCN3CCN(c4ccccc4)CC3)c2)on1	11.7	61.9*	-10.8	46.7	29.2	1.4	1.3	19.2
CCOC(=O)[C@@]12CN(C(=O)OC(C)(C)C)CC=C1N(Cc1ccc(OC)cc1)C(=O)[C@H]2CC(=O)NCC12CC3CC(CC(C3)C1)C2	.	9.8	.	.	1.2	.	.	.
Cc1ccccc1CNC(=O)CN1CCCc2ccccc21	.	7.5	.	.	-18.6	.	.	.
COc1ccc(-c2cc(C(=O)Nc3cccc(O)c3)no2)cc1	-30.3	50.1*	-33.2	-87.1	9.3	-41.9	-6.9	8.0
C=CCn1c(COc2ccc(C)cc2)nnc1SCC(=O)c1ccc(-c2ccccc2)cc1	.	9.1	.	.	17.3	.	.	.
Cc1ccc(C(=O)N2c3ccccc3N(Cc3ccccc3)C(=O)C2(C)C)cc1	3.3	51.1*	3.5	18.1	20.3	11.3	-1.2	46.6*
C=CC[C@]1(O)C(=O)N(c2ccccc2)c2ccccc21	.	-1.9	.	.	12.7	.	.	.
CCCC1CCC2(CC1)CCC2OC(=O)Nc1ccc(F)cc1 (stereo not drawn)	.	20.0	.	.	.	.	.	.
